High-throughput results: PubChem, National Center for Advancing Translational Sciences (NCATS)
Shown are actives, neighbours in structure and some others; about 12% of the full set was active somewhere.
LASV entry inh: qHTS for Inhibitors of binding or entry into cells for Lassa Virus; Potency, µM (top dose mostly 37.9 µM), inactives show at the top dose activity change, negative = inhibition, actives largely listed as inhibitors; AID 540256, 2011; actives 1.2% (n = 300,000); Lassa virus pseudotype entry inhibition, cell reporter; calls by dose curve; tested in HEK293 cells; further: potency means the concentration at half of the fitted maximal effect; on the % scale 0 is the no-effect control and ±100 the full control effect; nearly all actives have a fitted effect of over 50% in size
Marburg entry inh: qHTS for inhibitors of binding or entry into cells for Marburg Virus. Marburg virus pseudotyped entry inhibition, cell reporter. Potency, µM (series often up to 37.8 µM), without a hit: at the highest dose activity change, negative = inhibition, usual class: inhibitors. actives 1.8% (n = 300,000); calls by dose curve; tested in HEK293 cells; further: potency means the concentration at half of the fitted maximal effect; on the % scale 0 is the no-effect control and ±100 the full control effect
Shiga toxin inh: A qHTS for Small Molecule Inhibitors of Shiga Toxin | inhibition, % at 38.7 µM | Vero cells, Shiga toxin protein synthesis inhibition reporter | actives 9.2% (n = 290,000); in the data active means inhibition mostly above about 28%, no sharp cut-off; inactive means mostly below about 43%; further: 0% is about no effect
Cycloheximide cs: Cycloheximide Counterscreen for Small Molecule Inhibitors of Shiga Toxin. cell reporter, cycloheximide protein synthesis inhibition counterscreen. max response, %. actives 12% (n = 300,000). AID 2314, 2010; in the data active means max response mostly above about 13%, no sharp cut-off; inactive means mostly below about 14%; further: read at 38.3 µM for the half of the compounds with a filed dose; 0% is about no effect
Starred values were filed as active, the others as inactive; ? = inconclusive; / = no result given; ! = a repeat was not active; [ ] = dose if it differs, or a comment.

SMILES	LASV entry inh	Marburg entry inh	Shiga toxin inh	Cycloheximide cs
O=C(OC[C@@H]1CCCN2CCCC[C@H]12)c1cc2ccccc2oc1=O	0%	9%	-8	-1
CC(Sc1nnc(NC2CC2)s1)C(=O)Nc1ccc(N2CCOCC2)cc1 (centres undefined)	-28%	21%	/	/
COc1ccc(Cl)cc1NC(=S)NNC(=O)c1cccs1	/	/	43*	23*
Cc1ccc(C(=O)NCc2ccc3c(c2)OCO3)cc1Cl	-22%	17%	40	18*
CCOC(=O)C1(CCc2ccccc2)CCN(C(=O)[C@@H]2C[C@@H](C)NC(=S)N2)CC1	6%[46.1 µM]	-24%[46.1 µM]	15	13*
O=C(Nc1ccc(Br)cc1)c1cccc(N2C(=O)CCC2=O)c1	2%	18%	65*	55*
CCOc1ccc(/C=C/C2=NNC(=O)CC2)cc1	-16%	-24%[46.1 µM]	53*	23*
COc1ccc2cc(-c3[nH]ncc3CN3CCCCO3)ccc2c1	3%[46.1 µM]	?	57*	20*
COc1cc(O)cc2occ(-c3ccc(O)cc3)c(=O)c12	/	/	12	13*
CCN1C(=O)C(=Cc2ccc(C)s2)C(=O)N(CC)C1=S	?	?	44*	21
Cc1[nH]c2ccccc2c1/C=N/NC(=S)NCc1ccccc1	?	-2%	-11	13
COc1ccccc1NC(=O)Nc1cc(NC(=O)Nc2ccccc2OC)c(C)nc1C	?	?	-5	-3
CC1(C)CC(=O)C2=C(C1)Nc1ccccc1S2	0%	0%[46.1 µM]	-13	5
Cc1ccc(-c2nc3ccccc3o2)cc1NC(=O)c1ccc2c(c1)OCO2	29%	25%	126*	50*
N/C(=N\OC(=O)C1CCCCC1)c1ccncc1	6%	18%[46.1 µM]	30*	11*
CC/C(=N\NC(=O)c1ccc2c(c1)OCO2)c1ccccc1	/	/	46*	37*
O=C(/C=C/c1ccc(Cl)cc1)N1CCN(c2ccccn2)CC1	-2%	?	-2	-4
Cc1c(C(=O)N2CCCC2)oc2c1-c1nn(CC(=O)NCc3ccccc3Br)cc1CC2	-17%[46.1 µM]	/	/	/
CCCCNc1cnn(-c2ccccc2)c(=O)c1Cl	?	?	75*	33*
COc1cc(C(=O)NCCc2ccc(F)cc2)ccc1OCC(=O)N1CCOCC1	-1%	-1%[46.1 µM]	/	/
Cc1ccc(NC(=O)/C=C/c2cccs2)c([N+](=O)[O-])c1	2%	?	63*	41*
NC[C@H](O)c1ccc(O)c(O)c1	?	14µM*!	-7	-2
CN1C(=O)C(O)(c2sc(N)nc2-c2ccccc2)c2ccccc21 (centres undefined)	2%	17%	18	-1
Cc1ccc(-c2nn(Cc3ccccc3)cc2/C=C/C(=O)O)cc1C	0%	11%	-5	-4
COc1ccc(C(=O)NCCc2ccc(F)cc2)cc1OC	24%	?	25	27*
SMILES	LASV entry inh	Marburg entry inh	Shiga toxin inh	Cycloheximide cs
C=CCCCN1C(=O)NC(c2ccccc2)C(C(=O)OC)=C1C (centres undefined)	/	-29%[14.2 µM]	/	/
CCOC(=O)N1CCC(N2Cc3cccc(C(=O)Nc4ccccc4OC)c3C2=O)CC1	/	/	-10	2
CCn1cc(C(=O)N2CCCc3ccccc32)c2cc(OC)c(OC)cc2c1=O	-18%	?	0	6
CCC1(C)CC2(CCCN(CCC(=O)c3ccccc3)C2)CCO1 (centres undefined)	2%	?	-13	-2
O=C(NNC(=S)NCc1ccc(Cl)cc1)c1ccc2c(c1)OCO2	-15%	-14%	-4	-4
COc1ccc(NC2=Nc3ccccc3CC2)cc1	?	?	86	23*
Cc1ccsc1-c1ccnc(-n2cccc2)n1	13%	32%	52*	22*
COc1ccccc1C(=O)NNC(=O)c1ccccc1	/	/	/	34*
CN(C)c1ccc(CN(Cc2ccco2)C(=O)c2ccc(C(C)(C)C)cc2)cc1	?	-1%[46.1 µM]	/	/
O=C1c2ccccc2C(=O)N1CSc1nnc(Nc2ccccc2F)s1	13%	13%	30	22*
CCOc1ccc(N(CC(=O)NC2CCCCC2)C(=O)CCC(=O)Nc2nccs2)cc1	/	26%[46.1 µM]	4	-2
O=C(C1CC(=O)N(c2ccccc2)C1)N1CCN(c2ccccc2F)CC1 (centres undefined)	-8%	?	-6	-2
Nc1c(S(=O)(=O)O)cc(Nc2ccc(Nc3nc(Cl)nc(Nc4ccc(S(=O)(=O)O)cc4)n3)c(S(=O)(=O)O)c2)c2c1C(=O)c1ccccc1C2=O	?	14µM*	/	/
CCC(C)c1ccccc1N1CC(C(=O)Nc2cccc(S(=O)(=O)N3CCOCC3)c2)CC1=O (centres undefined)	?	-13%	-11	-3
COC(=O)c1cc2c(=O)c3ccccc3oc2nc1C	2%	-4%	49*	24*
COc1ccccc1OCC(=O)Nc1ccccc1C(=O)N1CCCCC1	3%	26%	21	5
COc1ccc(C2=NOC(CNC(=S)N3CCOCC3)C2)cc1 (centres undefined)	?	?	57*	34*
Cc1c(C(=O)c2ccccc2)c2ccccn2c1CCc1ccccn1	?	?	11	9
CN(CC(=O)NCCc1ccc(F)cc1)Cc1cccs1	28%	?	26	28*
COc1cccc(C(=O)Nc2ccc(NC(=O)C3CC=CCC3C(=O)O)cc2)c1 (centres undefined)	12%	21%	77*	24*
COc1ccc(Cc2nnc(NC(=O)c3cccs3)s2)cc1	-8%	0%	21	0
CCOC(=O)N[C@@]1(C(F)(F)F)C(=O)NC(C)=C1C#N	/	1%	/	/
CC(C)COC(=O)c1ccc2c(c1O)C(=O)c1ccccc1C2=O	?	?	66*	34*
Cc1ccc(C)c(Cn2nnc(C(=O)Nc3ccc4c(c3)OCCO4)c2N)c1	-1%	?	/	/
C/C(=N\Nc1ccc(F)cc1)c1ccc(N2CCOCC2)c(F)c1	/	/	-5	-3
SMILES	LASV entry inh	Marburg entry inh	Shiga toxin inh	Cycloheximide cs
Cc1ccc(CNC(=O)c2ccc3c(c2)NC(=O)C(CS(=O)(=O)Cc2cccc(C)c2)N3)cc1 (centres undefined)	16%[46.1 µM]	/	/	/
CCOc1ccc(C(=O)NCc2cccs2)cc1	11%	20%	83*	14
c1ccc(Nc2ccccn2)cc1	5%	1%	4	17*
COc1ccc(C(=O)NC2CCCc3ccccc32)cc1S(=O)(=O)N1CCOCC1 (centres undefined)	-1%	-12%[46.1 µM]	-6	-2
CCn1cc2nc(SCc3cc(C)ccc3C)n(CCc3ccccc3)c(=O)c2n1	4µM*	/	/	/
COC(C/C=C\[C@@H](O)COCc1ccccc1)OC	/	/	13	-2
O=C1Nc2ccc(Br)cc2C1(O)c1ccc(F)cc1 (centres undefined)	/	/	-5	-3
Cc1nn(-c2ccccc2)c(Cl)c1/C=N/NC(=O)c1ccccc1NS(=O)(=O)c1cccs1	10%	0%	11	6
O=C(N/N=C1\CC(c2ccccc2)Oc2ccccc21)c1cccnc1 (centres undefined)	?	-23%	7	6
O=C(N/N=C/c1cccnc1)c1ccccc1	/	/	59*	25*
